# Source: PubChem BioAssay (Tox21)
# Results filed as inconclusive are left out. Entries that show only a call come without a potency. Active and inactive are the calls of the source. Calls follow the shape of the full dose curve.
# Test: cAMP Responsive Elements (CRE) small molecule agonists, cell-based qHTS assay (AID 1963590)
# Conditions: CRE-bla HEK293T, beta-lactamase FRET ratio, 3 h; series mostly up to 92.4 µM
# Excerpt: U.S. Tox21 Program National Center for Advancing Translational Sciences [NCATS] Division of Preclinical Innovation [DPI] U.S. Environmental Protection Agency [EPA] National Institutes of Environmental Health Sciences [NIEHS] National Toxicology Program [NTP] U.S. Food and Drug Administration [FDA] Tox21 Assay Overview: CREB (cyclic-AMP Responsive Element Binding Protein) is a cellular transcription factor. It binds to certain DNA sequences called cAMP Responsive Elements (CRE) and regulates the transcription of the genes. […] This cell line can be used to find agonists/antagonists of the cyclic AMP signaling pathway. The activation of the report gene under culture conditions can be detected by fluorescence intensity. This cell line has been used to screen the Tox21 10K compound library to identify agonists that induce oxidative stress.
# Tox21 Assay Protocol Summary: CRE-bla Hek 293T cells were suspended in assay medium (DMEM containing 10% dialyzed FBS, 0.1 mM NEAA, 1 mM sodium pyruvate and 25 mM HEPES) and dispensed at 2,000 cells/5 uL /well into 1536-well black wall/clear bottom plates using a Multidrop Combi (ThermoFisher Scientific, Waltham, MA) dispenser. After the assay plates were incubated at 37 C/5% CO2 for 18 hrs, 23 nL of compounds dissolved in DMSO, positive controls or DMSO only was transferred to the assay plate by a pintool workstation (Kalypsys, San Diego, CA). After the plates were incubated at 37 C/5% CO2 for 3 hrs, 1 uL of LiveBLAzer B/G FRET substrate (Invitrogen, Carlsbad, CA) was added to each well using Bioraptr Flying Reagent Dispenser (FRD, Aurora Discovery, San Diego, CA). The plates were incubated at room temperature for 2 h.
row,SMILES,Potency
1,CCN(C=O)CC,inactive
2,OC1CCCC1,inactive
3,NCc1ccc(S(N)(=O)=O)cc1,inactive
4,O=C(CCN1CCN(CCO)CC1)N1c2ccccc2Sc2ccc(C(F)(F)F)cc21,inactive
5,Clc1cccc(Cl)c1NC1=NCCN1,inactive
6,C1CCCC1,inactive
7,COC(=O)Nc1ccc(Cl)c(Cl)c1,inactive
8,O=C(O)CCc1ccccc1,inactive
9,C[C@]12CCC(=O)C=C1CC[C@@H]1[C@@H]2[C@@H](O)C[C@@]2(C)[C@H]1CC[C@]2(O)C(=O)CO,inactive
10,Cc1ccc(S(=O)(=O)NC(=O)NC2CCCCCCC2)cc1,inactive
11,COc1cc(C(=O)N2CCOCC2)cc(OC)c1OC,inactive
12,CC(C[N+](C)(C)C)OC(N)=O (stereo not given),inactive
13,CCOC(=O)[C@H](CCc1ccccc1)N[C@@H](C)C(=O)N1Cc2ccccc2C[C@H]1C(=O)O,inactive
14,CC1=CC(=O)NS(=O)(=O)O1,inactive
15,COc1ccc(C(=O)CC(=O)c2ccc(C(C)(C)C)cc2)cc1,inactive
16,CO[C@@]1(NC(=O)C(C(=O)O)c2ccc(O)cc2)C(=O)N2C(C(=O)O)=C(CSc3nnnn3C)CO[C@@H]21 (stereo not given in full),inactive
17,O=c1cc(CO)occ1O,inactive
18,NC1CCCCC1N (stereo not given),inactive
19,CC(=O)Nc1ncc([N+](=O)[O-])s1,inactive
20,CCCC(=O)CC,inactive

row,SMILES,Potency
1,CC(=O)OC/C=C(\C)CC/C=C(\C)CCC=C(C)C,inactive
2,NC(=O)NC1N=C([O][Al])NC1=O (stereo not given),inactive
3,NS(=O)(=O)c1cc2c(cc1Cl)NC(CC1CCCC1)NS2(=O)=O (stereo not given),inactive
4,c1ccc2c(c1)CCC2,inactive
5,NS(=O)(=O)c1ccc(NC(=O)CCC(=O)O)cc1,inactive
6,CS(=O)(=O)c1ccc(Cl)cc1,inactive
7,CC/C=C\CCOC(=O)C(C)C,inactive
8,C[N+](C)(C)CCO,inactive
9,CC(=O)OCCc1ccccc1,inactive
10,CC(C)c1ccc(S(=O)(=O)O)cc1,inactive
11,C[N+](C)(CCOc1ccccc1)Cc1cccs1,inactive
12,O=S(=O)(O)c1cccc(S(=O)(=O)O)c1,inactive
13,CCC(C)C1CCCCC1=O (stereo not given),inactive
14,CC(C)N=C(N)/N=C(\N)Nc1ccc(Cl)cc1,inactive
15,C=CC(=O)NCOCC(C)C,inactive
16,Cc1cccc(C)c1NC(=O)CC12CCCN1CCC2,inactive
17,CCCCCc1cccc(=O)o1,inactive
18,CC1(C)[C@H](C(=O)OCc2cccc(Oc3ccccc3)c2)[C@@H]1C=C(Cl)Cl,inactive
19,CCCCOC(=O)CCS,inactive
20,CC(C)=CCCC(C)O (stereo not given),inactive
